Data from PubChem BioAssay (NCI).
This is part of a sample that, as a whole, favours compounds with a hit. Of some 83,000 tested, about 20% had one in any assay.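 Treatment: one concentration, 48 hours, 96-well format. Scoring: percent growth, with anything below 10 considered active.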 Values without a mark were called inactive. The source made the active and inactive calls.

Legend:
Assay in all cases: NCI-60 one-dose screen, 48 h (100 = growth as untreated, 0 = no growth, -100 = all killed)
Settings in all cases: 10 µM unless noted
SR leukemia = test system: SR leukemia
RPMI-8226 leukemia = test system: RPMI-8226 leukemia
OVCAR-8 ovarian = test system: OVCAR-8 ovarian
OVCAR-5 ovarian = test system: OVCAR-5 ovarian
OVCAR-4 ovarian = test system: OVCAR-4 ovarian
SK-OV-3 ovarian = test system: SK-OV-3 ovarian
IGROV1 ovarian = test system: IGROV1 ovarian
OVCAR-3 ovarian = test system: OVCAR-3 ovarian
HS 578T breast = test system: HS 578T breast
NCI/ADR-RES ovarian = test system: NCI/ADR-RES ovarian
T-47D breast = test system: T-47D breast
BT-549 breast = test system: BT-549 breast
MDA-MB-435 melanoma = test system: MDA-MB-435 melanoma
SW-620 colon = test system: SW-620 colon
MCF7 breast = test system: MCF7 breast
HCT-116 colon = test system: HCT-116 colon
HCC-2998 colon = test system: HCC-2998 colon
KM12 colon = test system: KM12 colon

Structure (SMILES)	growth (SR leukemia)	growth (RPMI-8226 leukemia)	growth (OVCAR-8 ovarian)	growth (OVCAR-5 ovarian)	growth (OVCAR-4 ovarian)	growth (SK-OV-3 ovarian)	growth (IGROV1 ovarian)	growth (OVCAR-3 ovarian)	growth (HS 578T breast)	growth (NCI/ADR-RES ovarian)	growth (T-47D breast)	growth (BT-549 breast)	growth (MDA-MB-435 melanoma)	growth (SW-620 colon)	growth (MCF7 breast)	growth (HCT-116 colon)	growth (HCC-2998 colon)	growth (KM12 colon)
CCCCCCNC(=O)Oc1ccc(/C(=C(\C)c2ccccc2)c2ccc(OCCN3CCCCC3)cc2)cc1	-8.47% (active)	39.6%	76.6%	93.9%	71%	71.8%	63.7%	66.9%	76.3%	63.1%	30.1%	64.2%	68.2%	34.1%	12.7%	33.9%	76.6%	49.2%
COc1cc2nc(-c3ccc(C(F)(F)F)cc3)cc(OCCN3CCCCC3)c2cc1OC	19.2%	42.3%	78.2%	58.4%	81.8%	83.7%	46.5%	89.7%	74.7%	63.1%	85.1%	40.4%	90.5%	98.8%	79.5%	45.8%	76.7%	80.3%
COc1ccc(CNCCN2C(=O)c3ccc4c5c(ccc(c35)C2=O)C(=O)N(CCNCc2ccc(OC)c(OC)c2OC)C4=O)c(OC)c1OC	-23.2% (active)	-25% (active)	-9.78% (active)	-60.1% (active)	-94.1% (active)	58%	-29.9% (active)	-42.8% (active)	-34.6% (active)	-3.82% (active)	-18.4% (active)	-11.4% (active)	-48.2% (active)	-37% (active)	-67.1% (active)	1.82% (active)	-79.5% (active)	-41.4% (active)
O=C1Nc2cc(-c3ccc(NS(=O)(=O)c4ccccc4)cc3)ccc2/C1=C/c1ccc[nH]1	6.67% (active)	77.8%	97.1%	52%	68.7%	79.1%	93.1%	108%	97.7%	92.6%	18.5%	24.6%	88.2%	84.9%	6.53% (active)	82%	91.6%	46.7%
O=C(/C=C/c1ccc(Cl)cc1)c1ccc(NC(=O)N2CCN(c3cc4c(cc3F)c(=O)c(C(=O)O)cn4C3CC3)CC2)cc1	22%	79.1%	65.3%	103%	99.2%	99.1%	89.2%	93.8%	86.7%	99.8%	76.4%	52.2%	98.8%	97.2%	22.6%	11.8%	102%	85.8%
CN1CCC(=C(c2ccccc2)c2ccccc2)C(c2ccccc2)C1 (stereo unspecified)	96.5%	103%	99.3%	90%	104%	115%	81.7%	113%	103%	83.4%	93.7%	97.1%	102%	92.9%	86.7%	71.3%	88.7%	97.3%
CC(=O)[C@@H]1CC[C@]2(CO)CC[C@]3(C)[C@H](CC[C@@H]4[C@@]5(C)CCCNC(C)(C)[C@@H]5CC[C@]43C)[C@@H]12	86.8%	98.6%	105%	102%	101%	122%	99.1%	97.2%	96.1%	96.4%	103%	101%	96.8%	103%	87.1%	94.3%	101%	101%
C#CCNC(=O)[C@H](Cc1ccccc1)NC(=O)[C@]12CC[C@@H](C(=C)C)[C@@H]1[C@H]1CC[C@@H]3[C@@]4(C)CCC(=O)C(C)(C)[C@@H]4CC[C@@]3(C)[C@]1(C)CC2	42%	38%	86.8%	87.1%	81.6%	84.7%	89.1%	62.9%	85.1%	79.8%	49.8%	104%	85%	64.8%	56%	35.3%	80.8%	61.5%
COc1ccc(C(=O)C2C(C#N)C(C#N)C3C=Cc4ccccc4N32)cc1 (stereo unspecified)	21.3%	29.9%	27.6%	31.4%	46.4%	55.2%	23.2%	-11.9% (active)	14.4%	-7.8% (active)	42.5%	63.9%	-47.8% (active)	26.5%	9.25% (active)	15.9%	33.6%	6.36% (active)
COc1cccc(/C=N/NC(=O)c2cnn3c2NC(c2ccccc2)C3)c1Oc1ccccc1 (stereo unspecified)	43.1%	100%	89%	97.4%	98.9%	90.8%	78.4%	42%	93.4%	87.9%	79.8%	65.7%	1.99% (active)	65.6%	47.7%	55.6%	91%	51.8%
Cc1ccc(-n2c3c(c(-c4ccccc4)c2-c2ccccc2)C2=NCCN2C=N3)cc1	80%	77.8%	75.2%	103%	78.5%	94.7%	62.6%	90.5%	94.8%	100%	72.7%	107%	97.8%	89.9%	86.8%	76.5%	108%	90.5%
C#CCNC(=O)c1cccc2c1cc(C)n2-c1nc2c(c(NCc3ccccc3)n1)CCCC2	6.53% (active)	0.445% (active)	12.8%	8.62% (active)	-11.8% (active)	2.45% (active)	-21.7% (active)	-61.2% (active)	8.06% (active)	1.28% (active)	-11.6% (active)	-38.7% (active)	-61.3% (active)	-4.61% (active)	-0.959% (active)	-41.5% (active)	-84.2% (active)	-43.6% (active)
C=C(CBr)[C@@H]1CC[C@]2(COC(C)=O)CC[C@]3(C)[C@H](CC[C@@H]4[C@@]5(C)CCCNC(C)(C)[C@@H]5CC[C@]43C)[C@@H]12	10%	7.96% (active)	40.4%	87.3%	50.8%	72.5%	60.1%	33.7%	73.7%	48.9%	25.9%	36.2%	54.5%	31.5%	21.5%	15.3%	50.8%	41.9%
CCOc1ccc(Nc2nc(-c3ccc4c(c3)NC(=O)CO4)cs2)cc1	64.6%	28%	62.8%	92.8%	25%	100%	94.3%	73.7%	107%	14.4%	24.6%	47%	30.7%	82.5%	38.1%	40.7%	86%	67.9%
O=S(=O)(NCCNc1nccc(-c2c(-c3cccc(F)c3)nc3sccn23)n1)c1ccc(Cl)cc1	40.6%	59.4%	53.6%	93.3%	63.6%	94.9%	15.8%	65.4%	72.5%	67.7%	43.2%	71.3%	26.3%	59.6%	24.7%	34%	83.4%	47.7%
COc1ccc(NC(=O)c2cc(NCc3cc(O)ccc3O)ccc2O)cc1	39.3%	49.5%	83.3%	116%	91.9%	86%	88.4%	84.3%	90.1%	101%	68.4%	71.8%	99.7%	100%	75.6%	96.9%	107%	88.3%
N#Cc1c(NCc2ccccc2I)sc2c1CCCCC2	93.8%	91.9%	88.8%	96.3%	90%	97.8%	71.9%	104%	93.3%	89.7%	73.3%	102%	99.9%	97.2%	80%	90.3%	113%	96.6%
